In PubChem BioAssay (NCI):
Compounds without any hit were thinned out: in the full panel of roughly 83,000, 20% have a hit.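 Values shown are percent growth following 48 h exposure of cells in 96-well plates to a single concentration of compound; below 10 was considered active.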 Activity calls are given as the source filed them.

The compounds below were run on OVCAR-8 ovarian (assay: NCI-60 one-dose screen, 48 h (100 = growth as untreated, 0 = no growth, -100 = all killed)). Conditions: 10 µM unless noted.

| Structure (SMILES) | growth |
| --- | --- |
| CC1=CC[C@@H]2C(C)(C)C(=O)CC[C@@]2(C)[C@@H]1COc1ccc2ccc(=O)oc2c1 | 51.1% (inactive) |
| COc1ccc(/C=C2\N=C(Nc3ccccc3)N(NC(=O)c3ccccn3)C2=O)cc1 | 100% (inactive) |
| COc1ncc(-c2ccc3nccc(C#CCCCCC(=O)NO)c3c2)cc1NS(=O)(=O)c1ccc(F)cc1F | -12.8% (active) |
| COc1ccc2c(c1)C(C)Cc1c(Cl)ncnc1N2C (stereo not given) | 7% (active) |
| CC[C@@H]1NC(=O)[C@@H]2CCCCN2C(=O)[C@@H]2CCCN2C(=O)[C@@H](NC(=O)[C@H](Cc2cc(F)cc(F)c2)NC(=O)Nc2ccc(C3CC3)cc2F)[C@H](C)OC(=O)[C@@H]2C[C@@H](C)CN2C1=O | 13.2% (inactive) |
| CCN(CC)c1cc(N)c(Cc2c(N)cc(N(CC)CC)cc2Cl)c(Cl)c1 | 37.3% (inactive) |
| O=C1COCCN1c1ccc(Nc2nc(Cl)nc(N3CCOCC3)n2)cc1 | 97.9% (inactive) |
| Cn1cc(-c2nnc(-c3cn(C)c4ncc(Br)cc34)s2)c2cc(Br)ccc21 | 96.1% (inactive) |
| Nc1ccc2c(c1)Cc1cc(NC(=O)C(F)(F)F)ccc1-2 | 102% (inactive) |
| COc1ccc(-c2cc(-c3ccc(Cl)cc3)nc(NCCCCNc3ccnc4cc(Cl)ccc34)n2)cc1 | -23.3% (active) |
| C#C[C@]1(O)CC[C@H]2[C@@H]3CC=C4c5nc(Nc6ccc(OC)cc6OC)sc5CC[C@]4(C)[C@H]3CC[C@@]21C | 59.4% (inactive) |
| CNC(=O)c1cc(Oc2ccc3nc(NC(=O)c4ccc5ncccc5c4)sc3c2)ccn1 | 100% (inactive) |
| COc1ncc(-c2ccc3nccc(C#CCCCCC(=O)O)c3c2)cc1NS(=O)(=O)c1ccc(F)cc1F | 35.4% (inactive) |
| CCc1ccc(C2=C/C(=C/c3ccccc3)C(=O)N2CCc2ccc(S(N)(=O)=O)cc2)cc1 | 100% (inactive) |
| Cc1ccc(-c2cn(C/C=C3\C=CN(S(=O)(=O)c4ccccc4)CC3)nn2)cc1 | 100% (inactive) |
| CCN1c2ccccc2C(Cl)(c2ccc(N(C)C)cc2)c2ccccc21 | 17.9% (inactive) |
| COc1ccc(-c2ccc(NNC(=O)c3ccc(F)cc3)nn2)cc1OC | 66.8% (inactive) |
| c1ccc(-c2nnc(-c3c[nH]c4ncccc34)s2)cc1 | 98.9% (inactive) |

| Structure (SMILES) | growth |
| --- | --- |
| COc1c(B(O)O)cccc1-c1nc2ccc3[nH]ncc3c2c2c1CCC2 | 61.2% (inactive) |
| O=C1/C(=C\c2cccn2Cc2ccccc2)c2ccccc2N1c1c(Cl)cccc1Cl | 90.8% (inactive) |
| CN(C)c1ccc(-c2ccc(-c3ccc(C(=N)N)cc3)s2)cc1 | 57.6% (inactive) |
| CC(C)(C)c1cc(C(=O)Nc2ccc(C(=O)NCCN)cc2)cc(C(C)(C)C)c1 | 72.2% (inactive) |
| CC1=CC[C@@H]2C(C)(C)[C@@H](O)CC[C@@]2(C)[C@@H]1COc1ccc2ccc(=O)oc2c1 | 30.5% (inactive) |
| CCn1cc(-c2cc(-c3ccc(Cl)cc3)nc(N)n2)c(-c2ccc(Br)cc2)n1 | 84.9% (inactive) |
| COc1cc(-c2cc(-c3ccc(Nc4ncnc5cc(Cl)ccc45)cc3)nc(N3CCCCC3)n2)cc(OC)c1OC | 88.9% (inactive) |
| Cn1cc(-c2nnc(-c3ccccc3)s2)c2cc(Br)cnc21 | 94.4% (inactive) |
| CC(=O)Nc1ccc2nc3ccc(NC(C)=O)cc3[n+](-c3ccccc3)c2c1 | 93.5% (inactive) |
| Cc1cccc(C[C@H](NC(=O)Nc2ccc(Cl)cc2F)C(=O)N[C@@H]2C(=O)N3C[C@H](O)C[C@H]3C(=O)N3CCCC[C@H]3C(=O)N[C@@H](C)C(=O)N3C[C@H](C)C[C@H]3C(=O)O[C@H]2C)c1 | 13.5% (inactive) |
| COc1ccc(NC(=S)NNc2ccc(-c3ccc(OC)c(OC)c3)nn2)cc1 | 101% (inactive) |
| Cn1cc(-c2nnc(-c3cn(C)c4ncccc34)s2)c2ccccc21 | 90.9% (inactive) |
| Fc1cc2[nH]ncc2c2c3c(c(-c4cn[nH]c4C(F)(F)F)nc12)C1CCC3C1 (stereo not given) | 10.2% (inactive) |
| COc1ccc2nc3cc(Cl)ccc3c(Nc3ccc(O)cc3)c2c1 | 68.5% (inactive) |
| CCOC(=O)n1cc(C2=C(c3ccc(OC)c(OC)c3)COC2=O)c2ccccc21 | 25.5% (inactive) |
| C[n+]1c(-c2ccccc2)c2cc(N)ccc2c2ccccc21 | 34% (inactive) |
| Fc1cc2[nH]ncc2c2c3c(c(-c4cn[nH]c4)nc12)CCCC3 | 4.78% (active) |
